Hits are enriched below; roughly 6.1% of the tested compounds scored in any of these assays.
DRD3 antagonist: D3 dopamine receptor (human) antagonism; P35462; D3R cells, DiscoveRx beta-arrestin luminescence, antagonist mode; hits give low values; max response, negative = inhibition, %; 2.5% of 360,000 active; in the data active = max response below about -50%; inconclusive = no clear call, values can overlap the other calls; also: % is scaled to controls: 0 for no effect and ±100 for the full control effect
Target sequence (P35462 whole entry, looked up): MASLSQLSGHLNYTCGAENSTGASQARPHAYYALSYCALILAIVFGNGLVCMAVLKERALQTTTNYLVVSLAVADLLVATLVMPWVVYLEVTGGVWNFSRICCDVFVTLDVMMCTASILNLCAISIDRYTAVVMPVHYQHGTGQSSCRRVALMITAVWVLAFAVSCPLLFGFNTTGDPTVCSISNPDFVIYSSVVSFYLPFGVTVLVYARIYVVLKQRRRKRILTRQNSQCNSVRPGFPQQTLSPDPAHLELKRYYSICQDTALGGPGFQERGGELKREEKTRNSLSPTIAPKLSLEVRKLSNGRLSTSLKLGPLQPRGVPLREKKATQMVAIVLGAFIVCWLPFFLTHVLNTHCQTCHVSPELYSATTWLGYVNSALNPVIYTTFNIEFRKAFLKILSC
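Cells plated overnight at 1500 cells/well, then exposed to library compounds with dopamine controls for 90 minutes at 37 degrees C. DiscoveRx reagent added for 30–60 minutes at room temperature; luminescence read, quantitative HTS format.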
D3 ag: agonists of human D3 dopamine receptor; P35462; 0.58% of 410,000 active; max activation, %; AID 652048; D3R DiscoveRx beta-arrestin cells, luminescence, 90 min; in the data active = max activation above about 30%; also: 0% is about no effect
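Cells at 1500/well, incubated overnight, then treated with pinned compounds (dopamine as control) for 90 min at 37 degrees C. DiscoveRx reagent added for 30 - 60 minutes at room temperature; luminescence read.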
D1 antag: human D1 dopamine receptor antagonism. 3.2% of 360,000 active. P21728. HEK293 TREx D1 cells, calcium flux, dopamine EC80; hits give low values. activity change, negative = inhibition, % at 10 µM; in the data active = activity change below about -30%; also: % is scaled to controls: 0 for no effect and ±100 for the full control effect
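HEK293 T-REx cells expressing inducible, force-coupled D1 receptor; no-wash Ca dye, 30–90 min RT. Cmpd → 180 s read at 1 Hz → EC80 DA → 180 s read.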
D1 PAM: enhances dopamine response at the human D1 receptor. HEK293 TREx D1 cells, calcium flux, dopamine EC20 potentiation. potentiation, % at 10 µM. 0.036% of 360,000 active; in the data active = potentiation above about 30%; also: 0% is about no effect
ERG Ets-DNA blk: inhibitors of human ERG Ets domain-DNA interaction. fluorescence polarization, His-ERG Ets domain / labelled DNA. Potency, µM (top dose mostly 76.9 µM), inactives show top-dose FP activity, negative = inhibition, usual class: inhibitors. 0.028% of 370,000 active. AID 624246; active = well fitted inhibition curve with a large enough effect in the polarisation, with a control signal flat; inconclusive = small, poorly fitted or top-dose-only effect, or effect the other way, or a change in a side signal; inactive = no such curve, though single readings can be large or run the other way; the % refers to the polarisation;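 also: polarization taken with two DNA probes labelled with fluorescein and Texas red; potency is read from the fitted curve at half-maximal effect; % of control where 0% means no effect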
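His-tagged ERG Ets domain (1 uM in the protein solution; 300mM KCl, 50mM Tris-HCl, 1mM EDTA, 1mM DTT, pH 7.5) received compound, then a probe mix of 5 nM fluorescein-DNA and 100nM Texas-615-DNA. Fluorescence polarization was read for both dyes.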
D1 ag: activates the human D1 dopamine receptor | HEK293 T-REx D1 cells, calcium flux, agonist mode | activation, % at 2 µM | 1% of 360,000 active | AID 504660 | P21728; in the data active = activation above about 30%; also: 0% is about no effect
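Inducible HEK293 T-REx D1 cells, force-coupled to calcium signalling, were plated at 4000 cells/well with tetracycline and held overnight at 30 C. After no-wash calcium dye loading, compound-evoked calcium rise over 180 s flagged agonists.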
Numbers without * were called inactive; i = inactive; ? = inconclusive; · = no result shown.

SMILES	DRD3 antagonist	D3 ag	D1 antag	D1 PAM	ERG Ets-DNA blk	D1 ag
CN1c2cccc3cccc(c23)N(C)C1c1cccs1	0.0	-2.8	-3.9	-2.7	4.7%	8.4
COC(=O)N1CCCCC1c1cc(C(=O)NCc2cccnc2)no1 (stereo not given)	8.0	1.0	·	·	·	·
Cc1ccc(-n2cccn2)c(CN2CCCC(C(=O)c3sccc3C)C2)c1 (stereo not given)	-75.6*	-13.7	-24.4	-6.2	8.9%	3.4
CCc1nc2c(OCc3ccccc3C)cccn2c1N(C)C(=O)C(C)C	-78.2*	-18.9	·	·	·	·
NNC(=O)C1C(O)CCC2CN3CCc4c([nH]c5ccccc45)C3CC21 (stereo not given)	?	-13.9	·	·	5.0%	·
CCOc1ccc(C(=O)NCC(=O)OCC(=O)Nc2nnc(-c3ccccc3)o2)cc1	-5.5	-1.7	5.5	·	3.7%	4.9
COC(=O)CCC(=O)NNC(=O)c1cccc(Br)c1	-6.0	1.2	-37.5*	-4.0	-1.4%	2.1
COc1nccnc1NS(=O)(=O)c1ccc(NC(=S)NC(=O)c2cccc(F)c2)cc1	-61.6*	-3.2	3.2	-3.4	·	0.4
COc1ccc(NC(=O)CCN2CCN(S(=O)(=O)c3cc(Cl)ccc3Cl)CC2)cc1	-14.8	1.6	6.6	-15.2	·	5.4
O=[N+]([O-])c1ccc(N2CCN(c3ccc([N+](=O)[O-])cc3CO)CC2)c(CO)c1	-1.3	-2.3	-19.9	-4.7	-4.3%	10.1
C[C@@H]1COC(=O)[C@@H](Cc2ccc(F)cc2)C/C=C\C[C@@H](CC(=O)NCCO)C(=O)N1	8.8	13.0	·	·	-1.8%	·
CN(C)S(=O)(=O)c1cccc(NC(=S)N/N=C/c2cccc(O)c2)c1	16.5	3.1	4.2	-8.2	6.0%	0.9
COc1ccc(CNC(=O)c2ccc(N(C)S(=O)(=O)c3ccc(C)cc3)cc2)cc1	-10.6	-16.6	1.6	-8.7	-6.2%	11.4
COc1ccc(NC(=O)CCN2CCN(c3cccc(Cl)c3)CC2)cc1	·	7.3	7.5	-2.0	0.2%	36.1*
Cc1ccccc1-c1noc(-c2ccccc2OCC(=O)Nc2ccccc2[N+](=O)[O-])n1	·	2.7	-62.9*	-0.4	-5.1%	-0.7
COC(=O)Cc1cc(=O)[nH]c(/N=C(\N)Nc2ccccc2C)n1	18.4	0.7	-0.9	-1.1	·	-0.2
Cn1c(NC(=O)c2ccccc2Br)cc(=O)n(C)c1=O	-22.6	-3.8	3.7	-5.5	-11.1%	2.8
COc1ccc(S(=O)(=O)NCc2cccs2)cc1	39.4	-4.2	-32.5*	-2.6	-18.6%	3.1
CCCn1c(Oc2ccccc2)nc2c1c(=O)n(C)c(=O)n2C	-15.8	1.7	-39.2*	-3.7	-0.2%	-0.8
COc1ccc(CNC(=O)CSc2ncc(S(=O)(=O)c3ccc(C)c(Cl)c3)c(=O)[nH]2)cc1	·	2.0	-0.1	-1.4	-0.7%	0.0
CS(=O)(=O)N(CC(=O)NCCSCc1ccco1)c1ccc(Cl)cc1	-3.6	1.6	-2.7	2.0	1.8%	2.6
CC(C)n1nc(C(=O)Nc2ccc3c(c2)OCO3)c2ccccc2c1=O	7.2	2.7	-32.5*	·	5.3%	1.1
CC(C)Oc1ccc(C(CCN)C2CCCCC2)cc1 (stereo not given)	?	-9.5	39.7	12.0	3.7%	102.3*
Cc1noc(/C=C/c2ccco2)c1S(=O)(=O)N1CCC(C(=O)Nc2ccc(F)c(Cl)c2)CC1	·	2.0	-47.9*	4.3	9.8%	9.9
O=C(CCN1C(=O)C2C3C=CC(C3)C2C1=O)Nc1nccs1 (stereo not given)	6.9	3.4	-63.8*	-15.2	-4.9%	0.2
SMILES	DRD3 antagonist	D3 ag	D1 antag	D1 PAM	ERG Ets-DNA blk	D1 ag
O=c1oc2c(CN3CCCC3)c(O)ccc2cc1-c1ccccc1	·	0.7	5.0	-0.6	7.1%	4.4
Cc1cccc(NC(=O)[C@@H](CC(C)C)NC(=O)[C@@H]2Cc3ccccc3CN2)c1	-23.3	-16.2	0.4	-2.9	0.8%	5.4
O=[N+]([O-])c1ccc(N2CCN(C(=S)Nc3cccc(F)c3)CC2)cc1	2.6	-0.5	-37.6*	-4.0	10.7%	12.2
O=C(Nc1c2c(nn1-c1ccc(F)cc1)CS(=O)(=O)C2)c1ccc(S(=O)(=O)N2CCOCC2)cc1	-64.6*	-3.0	-3.0	-3.2	-6.7%	1.3
CCCCN(CC)C(=O)Cn1nc(Cc2ccncc2)c2ccccc2c1=O	10.3	1.1	-3.1	3.6	7.7%	0.2
O=C(Nc1nnc(SCc2ccc(Cl)cc2)s1)c1cnccn1	-21.6	-1.5	-36.0*	-0.3	-0.2%	3.7
COc1ccc(C(=O)NCC(c2ccc(Cl)cc2)N2CCCCC2)cc1 (stereo not given)	·	-16.9	-15.6	-0.3	-4.9%	4.3
Cc1c(C(=O)N2CCOCC2)oc2c1-c1nn(CC(=O)NCc3cccc(F)c3)cc1CC2	·	8.2	0.5	-5.5	2.5%	2.0
COc1ccc(-c2csc3ncnc(N4CCN(S(=O)(=O)c5ccc(C)c(C)c5)CC4)c23)cc1	4.1	5.2	4.9	-8.3	-0.2%	-0.5
Cc1ccc(C(=O)NC(C)c2ccc(-n3ccnc3)cc2)cc1S(=O)(=O)N1CCOCC1 (stereo not given)	6.9	-3.9	0.8	1.5	4.6%	0.3
O=C(NCCN1CCC(n2c(=O)[nH]c3ccccc32)CC1)c1ccccc1Cl	-100.4*	-11.5	·	·	·	·
Cn1c(=O)n(C)c2cc(NC(=O)c3ccc(F)cc3)c(Br)cc21	15.6	6.2	-4.4	-1.6	-3.1%	4.0
CCOC(=O)c1c(C)[nH]c(C(=O)NNC(=O)c2ccc(C(C)(C)C)cc2)c1C	12.7	-4.3	3.6	-3.6	-8.5%	7.3
C/C=C1\C(OC2OC(CO)C(O)C(O)C2O)OC=C(C(=O)OC)C1CC(=O)OCC1C(C)C(OC(=O)CC2C(C(=O)OC)=COC(OC3OC(CO)C(O)C(O)C3O)/C2=C\C)CC1C(CO)CO (stereo not given)	12.1	1.8	-31.2*	-2.0	-1.4%	-1.5
Cc1ccc(NC(=O)CCN2C(=O)c3cccc4cccc(c34)C2=O)cc1	0.9	0.6	-32.6*	-7.7	10.8%	0.0
C=CCN1C(=O)C(Cc2ccc(F)cc2)S/C1=N/N=C/c1ccco1 (stereo not given)	-10.5	-0.8	0.9	-12.4	4.0%	1.3
O=C1OCCN1C(=O)[C@H]1[C@H](c2ccc(Cl)cc2)C(c2ccccc2)=NN1c1ccccc1	-2.2	4.0	·	·	-13.4%	·
Cc1ccc(-c2ccc(/C=N/N=C3/NC(=O)C(CC(=O)O)S3)o2)c([N+](=O)[O-])c1 (stereo not given)	-78.5*	-3.0	-4.7	0.9	-11.3%	-0.7

Bioassay records as filed in PubChem.
